Source: PubChem BioAssay
Most compounds without a hit are left out; they make up all but 0.95% or so of the library.
Giardia FBPA inh: Giardia lamblia aldolase inhibition | purified Giardia FBPA | Potency, µM (top dose mostly 59.6 µM), hits mostly inhibitors | 0.71% of 290,000 active; further: nearly all actives have a fitted effect of over 55% in size
Target sequence (A8B2U2 whole entry, looked up): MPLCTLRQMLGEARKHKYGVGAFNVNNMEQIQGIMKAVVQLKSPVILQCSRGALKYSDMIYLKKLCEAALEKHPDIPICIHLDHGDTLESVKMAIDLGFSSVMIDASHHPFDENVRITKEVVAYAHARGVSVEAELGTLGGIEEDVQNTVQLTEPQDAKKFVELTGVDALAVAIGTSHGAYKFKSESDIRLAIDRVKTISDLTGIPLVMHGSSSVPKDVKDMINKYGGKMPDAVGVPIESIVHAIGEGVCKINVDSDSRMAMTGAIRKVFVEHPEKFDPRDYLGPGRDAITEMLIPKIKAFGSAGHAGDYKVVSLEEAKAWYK
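40 nM FBPA preincubated 10 min at RT with compound (up to 57.5 uM final), then substrate plus GAPDH/TPI/NAD/arsenate coupling and diaphorase/resazurin added. Fluorescence read after 20 min at RT, 525/598 nm.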
LmPK inhibitor: LmPK (Leishmania mexicana) enzyme inhibition | purified LmPK, Kinase-Glo ATP luminescence, 1 h | Potency, µM (top dose mostly 57.5 µM), usual class: inhibitors | 0.37% of 290,000 active | AID 1721
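Purified LmPK (0.1 nM) with 0.5 mM PEP and 0.1 mM ADP in imidazole buffer pH 7.2 with MgCl2/KCl, 1 h at room temperature. ATP formed was read by luciferase luminescence and normalized to no-enzyme and uninhibited controls.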
RE007 growth inh: less growth of the S. pombe RE007 Vpr strain | S. pombe RE007 Vpr strain, BacTiter-Glo ATP luminescence, 24 h | Potency, µM (top dose mostly 92.2 µM), usual class: inhibitors | 0.21% of 360,000 active | AID 651644; active means well fitted falling curve with a large enough effect; inconclusive means small, poorly fitted or top-dose-only effect; inactive means no such curve, though single readings can be large or run the other way; further: nearly all actives have a fitted effect of over 50% in size
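Fission yeast RE007 carrying one integrated HIV-1 vpr copy, seeded at OD 0.01 in PMG+AL medium with 23 nL pinned compound. Grown 24 h at 30 degrees; viability read by BacTiter-Glo luminescence after 5 min.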
TbPYK inhibitor: inhibitors of Trypanosoma brucei pyruvate kinase; 0.12% of 410,000 active; AID 624173; TbPYK enzyme, Kinase-Glo Plus ATP luminescence, 45 min; Q57TT1; Potency, µM (series often up to 76.8 µM), usual class: inhibitors; further: nearly all actives have a fitted effect of over 50% in size
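TbPYK + substrate in 50 mM TEA pH 7.2, 100 mM KCl, 10 mM MgCl2, 0.05% BSA, 0.01% Tween-20; cpd pinned; ADP 130 uM final; 45 min RT; Kinase-Glo Plus 10 min; luminescence endpoint.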
A number is an active result; ! = not confirmed by another sample; [ ] = remark or other dose. Unless noted, the call rests on the fitted dose curve; in most records, active means well fitted curve in the direction sought with a large enough effect; inconclusive means small, poorly fitted or top-dose-only effect, or another doubt; inactive means no such curve, though single readings can be large; an effect the other way counts as inactive or inconclusive.

For CC(CSC(=O)c1ccccc1)C(=O)N1CC(Sc2ccccc2)CC1C(=O)O (stereo unspecified) the results were TbPYK inhibitor inactive.
O=C(/C=C\Nc1ccc2c(c1)OCO2)c1cccs1 was read as Giardia FBPA inh inactive, LmPK inhibitor 11.2µM, RE007 growth inh inconclusive and TbPYK inhibitor inconclusive.
N#C/C(N=Nc1ccccc1O)=N\Nc1ccccc1O was read as RE007 growth inh 11µM and TbPYK inhibitor inconclusive.
Cc1cn(C2CC3OCC(NC(=O)C(NC(=O)OC(C)(C)C)C(C)OCc4ccccc4)C3O2)c(=O)[nH]c1=O (stereo unspecified) was read as Giardia FBPA inh inactive.
CC1Cc2ccccc2N1C(=O)c1ccc(Br)o1 (stereo unspecified) was read as RE007 growth inh inactive and TbPYK inhibitor inactive.
For Cc1cccc(-n2c(CNC(=O)Cc3ccccc3)n[nH]c2=S)c1 the results were Giardia FBPA inh inactive, LmPK inhibitor inactive, RE007 growth inh inactive and TbPYK inhibitor inconclusive.
O=C1/C(=C/c2ccco2)CCc2ccccc21 was read as Giardia FBPA inh inactive, LmPK inhibitor 13µM, RE007 growth inh inconclusive and TbPYK inhibitor inconclusive.
Screening CCC(=O)C(Cc1ccccc1)(Cc1ccccc1)CC(C)N(C)C (stereo unspecified) returned TbPYK inhibitor inactive.
`Cc1ccc(NC(=O)c2cc(N3C(=O)C=CC3=O)ccc2N2CCOCC2)cc1` gave Giardia FBPA inh inactive, LmPK inhibitor inactive, RE007 growth inh 8.9µM and TbPYK inhibitor 22µM.
For CCOc1ccc(OCc2cccc(C(=O)O)c2)cc1 the results were Giardia FBPA inh inactive, LmPK inhibitor 6.31µM, RE007 growth inh inconclusive and TbPYK inhibitor inconclusive.
For COc1cccc(C2CC(=O)N3CN(c4cccc(Cl)c4C)CSC3=C2C#N)c1OC (stereo unspecified) the results were Giardia FBPA inh inconclusive, LmPK inhibitor inactive, RE007 growth inh inactive and TbPYK inhibitor inconclusive.
`CC1(C)O[C@@H]2[C@H](O1)[C@@H](COS(=O)(=O)O)O[C@H]2n1c(=S)[nH]c2c(=O)[nH]c(N)nc21` gave RE007 growth inh inactive and TbPYK inhibitor 35µM.
Screening O=C1CC(N2CCCCC2)C(=O)N1c1ccccc1 (stereo unspecified) returned Giardia FBPA inh inactive, LmPK inhibitor inactive, RE007 growth inh 40µM and TbPYK inhibitor inactive.
Screening CCC(C)(C)c1ccc(OCCCC[n+]2cccc(C)c2C)c(C(C)(C)CC)c1 returned Giardia FBPA inh inactive, LmPK inhibitor inactive, RE007 growth inh 28µM and TbPYK inhibitor inactive.
C=Cc1c(C)/c2[n-]/c1=C\c1[n-]c(c(CC)c1C)/C=c1\[n-]c3c(c1C)C(=O)C(C(=O)[O-])C=3c1[n-]c(c(C)c1CCC(=O)[O-])\C=2.[Cu].[Na+].[Na+] (stereo unspecified) was read as Giardia FBPA inh 14µM and TbPYK inhibitor inactive.
Screening Cc1cnc(NC(=O)c2cccs2)s1 returned Giardia FBPA inh inactive, LmPK inhibitor inactive, RE007 growth inh inactive and TbPYK inhibitor inactive.
For Brc1ccc(Oc2ccc(Br)cc2Br)c(Br)c1 the results were RE007 growth inh inactive and TbPYK inhibitor inactive.
`CC(=O)OCC(NC(=O)C(Cc1ccccc1)NC(=O)OC(C)(C)C)C1OC(n2cc(F)c(=O)[nH]c2=O)C(OC(C)=O)C1OC(C)=O` (stereo unspecified) gave Giardia FBPA inh inactive.
Screening Cc1cc(Cl)ccc1N=C1N=C(N)c2ccccc21 returned Giardia FBPA inh inactive, LmPK inhibitor inactive, RE007 growth inh inactive and TbPYK inhibitor inactive.
Screening Cc1ccc(S(=O)(=O)n2nc(C)c(S(=O)(=O)N3CCC(C)CC3)c2C)cc1 returned TbPYK inhibitor inactive.
Screening Cc1ccc(N2C(=O)C3C4C=CC(CNC(=S)Nc5cccc(Cl)c5)(O4)C3C2=O)cc1 (stereo unspecified) returned Giardia FBPA inh inactive, LmPK inhibitor inactive, RE007 growth inh 10µM and TbPYK inhibitor inactive.
CC(C)(C)C1=CC(=O)C(=O)C(C(C)(C)C)=C1 was read as Giardia FBPA inh 7.1µM, LmPK inhibitor 14µM, RE007 growth inh inactive and TbPYK inhibitor 8.9µM.
`Cc1cccc(NCCC(=O)c2ccc([N+](=O)[O-])cc2)c1C` gave Giardia FBPA inh inactive, LmPK inhibitor inactive, RE007 growth inh 35µM and TbPYK inhibitor inactive.
COc1ccc(CN(CCC#N)C(=S)NC(=O)c2ccccc2)cc1 was read as LmPK inhibitor 20µM, RE007 growth inh inactive and TbPYK inhibitor inconclusive.
Screening Nn1cnnc1N/N=C\c1ccc(-c2ccccc2[N+](=O)[O-])o1 returned Giardia FBPA inh 1.8µM, LmPK inhibitor inactive, RE007 growth inh inactive and TbPYK inhibitor inactive.
Screening COc1ccc(-n2c(CCc3ccccc3)n[nH]c2=S)cc1 returned Giardia FBPA inh inactive, LmPK inhibitor inactive, RE007 growth inh inactive and TbPYK inhibitor inconclusive.
